Results taken from PubChem BioAssay (Tox21).
Inconclusive results are not listed. Activity calls are given as the source filed them. Unless noted, calls follow the shape of the dose curve; as a rule, active = well fitted curve in the direction sought with a large enough effect in the repeat runs; inconclusive = weak or mixed curves; inactive = no such curve, though single readings can be large; an effect the other way counts as inactive or inconclusive.

Key:
[1] = qHTS assay to identify small molecule antagonists of the estrogen related receptor (ERR) signaling pathway - cell viability counter screen (AID 1224818); also: series mostly up to about 46 µM
In short: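 ERR cells, 2,000 per well, compound added after 6 h and incubated 17.5 h at 37 C. Viability read by CellTiter-Fluor fluorescence after a further 30 min at 37 C.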

[2] = qHTS assay to identify small molecule antagonists of the estrogen related receptor (ERR) signaling pathway (AID 1224819;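 also: luminescence from an ERR-driven luciferase reporter measured with One-Glo reagent; series mostly up to about 46 µM; nearly all actives have a fitted effect of over 50% in size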)
In short: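 ERR reporter cell line (NTP) plated at 2,000 cells/well, settled 6 h at 37C/5% CO2, then exposed to LOPAC compounds for 18 h at 37C. One-Glo luciferase luminescence read after 30 min at room temperature.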

[3] = qHTS assay to identify small molecule agonists of the estrogen related receptor (ERR) signaling pathway (AID 1224820)
In short: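 Quantitative HTS of the LOPAC library used NTP ERR reporter cells treated 18 h at 37 C. Signal is luminescence after One-Glo addition and a 30 min room-temperature incubation.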

[4] = test system: estrogen-related receptor alpha (ERRalpha) with PGC-1alpha coactivator, human; experiment: qHTS assay to identify small molecule antagonists of the estrogen related receptor signaling pathway with the pleiotropic PPARgamma coactivator (PGC) (AID 1224821; calls by dose curve;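 also: series mostly up to about 46 µM; lower luminescence signal means antagonism of PGC/ERR signalling; nearly all actives have a fitted effect of over 50% in size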)
In short: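 Quantitative HTS for antagonism: PGC/ERR cells received compounds after 6 h attachment and were incubated 18 h at 37 C, with luminescence (One-Glo) as the endpoint.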

[5] = qHTS assay to identify small molecule antagonists of the estrogen related receptor signaling pathway with the pleiotropic PPARgamma coactivator (PGC) cell viability counter screen (AID 1224822; also: series mostly up to about 46 µM)
In short: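 PGC/ERR cells rested 6 h, then compound-treated 17.5 h at 37 C. CellTiter-Fluor added for 30 min at 37 C, viability measured by fluorescence intensity.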

[6] = qHTS assay to identify small molecule agonists of the estrogen related receptor signaling pathway with the pleiotropic PPARgamma coactivator (PGC) (AID 1224823)
In short: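 Cell-based luciferase assay in the NTP-supplied PGC/ERR line, 2,000 cells/well; 18 h compound exposure at 37 C, luminescence after One-Glo.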

Measured: Potency

C[N+](C)(C)CC#CCN1CCCC1=O
inactive: all assays above
